EPAC1 ag: qHTS for Agonist of cAMP-regulated guanine nucleotide exchange factor 3 (EPAC1): primary screen. EPAC1 agonist qHTS, biochemical assay; response scale: 100% = response to 6.5 mM cAMP. Rap guanine nucleotide exchange factor 3 (Homo sapiens), O95398. Potency, µM (titrated, usually from 154 µM), most hits filed as activators. actives 0.073% (n = 360,000); also: nearly all actives have a fitted effect of over 60% in size
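Normalized to 6.5 mM cAMP, activity reflects EPAC1-catalysed release of BODIPY-GDP from Rap1B, followed kinetically over 30 min at 480 nm excitation, 540 nm emission. Reaction contained 100 nM EPAC1, 250 nM Rap1B-BODIPY-GDP, 50 uM GDP.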
EPAC1 antagonist: qHTS for Antagonist of cAMP-regulated guanine nucleotide exchange factor 3 (EPAC1): primary screen | Rap guanine nucleotide exchange factor 3 (Homo sapiens), O95398 | EPAC1 GEF assay, Rap1b-BODIPY-GDP exchange fluorescence | Potency, µM (titrated, usually from 115 µM), hits mostly inhibitors | actives 0.14% (n = 360,000) | AID 720709, 2013; also: nearly all actives have a fitted effect of over 50% in size
EPAC2 antag: qHTS for Antagonist of cAMP-regulated guanine nucleotide exchange factor 2 (EPAC2): primary screen; Rap guanine nucleotide exchange factor 4 (Homo sapiens), Q8WZA2; EPAC2 GEF exchange of Rap1B-BODIPY-GDP, fluorescence; Potency, µM (series often up to 114 µM), most hits filed as inhibitors; actives 0.18% (n = 360,000); AID 720708, 2013; also: nearly all actives have a fitted effect of over 45% in size
Target sequence (Q8WZA2 whole entry, looked up): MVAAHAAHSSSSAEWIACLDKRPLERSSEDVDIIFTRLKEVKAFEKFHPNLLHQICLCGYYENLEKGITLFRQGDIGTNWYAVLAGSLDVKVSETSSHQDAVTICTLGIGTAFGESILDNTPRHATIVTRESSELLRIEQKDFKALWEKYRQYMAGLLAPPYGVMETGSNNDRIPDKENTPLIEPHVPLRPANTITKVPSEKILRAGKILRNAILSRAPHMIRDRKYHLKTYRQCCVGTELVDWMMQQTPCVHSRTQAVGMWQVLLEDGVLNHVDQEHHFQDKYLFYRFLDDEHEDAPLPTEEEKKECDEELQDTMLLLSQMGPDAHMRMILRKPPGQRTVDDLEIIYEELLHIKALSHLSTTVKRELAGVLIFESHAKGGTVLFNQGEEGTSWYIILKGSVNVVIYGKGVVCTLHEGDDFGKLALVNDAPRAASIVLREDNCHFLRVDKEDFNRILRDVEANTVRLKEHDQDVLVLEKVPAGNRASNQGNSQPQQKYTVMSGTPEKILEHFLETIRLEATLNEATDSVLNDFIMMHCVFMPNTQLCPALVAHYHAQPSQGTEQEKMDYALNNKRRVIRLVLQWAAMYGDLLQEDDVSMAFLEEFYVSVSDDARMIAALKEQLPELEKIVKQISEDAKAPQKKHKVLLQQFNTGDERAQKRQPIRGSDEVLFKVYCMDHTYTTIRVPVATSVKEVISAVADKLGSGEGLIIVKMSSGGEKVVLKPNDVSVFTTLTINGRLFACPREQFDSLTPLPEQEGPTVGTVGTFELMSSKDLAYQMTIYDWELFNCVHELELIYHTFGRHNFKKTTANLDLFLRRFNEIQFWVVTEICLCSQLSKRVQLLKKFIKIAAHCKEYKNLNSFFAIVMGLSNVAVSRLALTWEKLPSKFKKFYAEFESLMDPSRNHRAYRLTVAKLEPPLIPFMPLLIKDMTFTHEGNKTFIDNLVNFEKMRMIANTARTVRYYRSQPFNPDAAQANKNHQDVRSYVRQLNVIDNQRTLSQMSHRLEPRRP
EPAC2 agonist: qHTS for Agonist of cAMP-regulated guanine nucleotide exchange factor 4 (EPAC2): primary screen. Rap guanine nucleotide exchange factor 4 (Homo sapiens), Q8WZA2. EPAC2 activation, biochemical qHTS; response scale: 100% = 6.5 mM cAMP response. Potency, µM (titrated, usually from 154 µM), actives largely listed as activators. actives 0.079% (n = 360,000). AID 720711, 2013; also: nearly all actives have a fitted effect of over 50% in size
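Exchange assay: 100 nM EPAC2 with 250 nM Rap1B-BODIPY-GDP and 50 uM GDP. Fluorescence (ex 480/em 540 nm) read every 5 min for 30 min at room temperature. Data normalized to 6.5 mM cAMP as agonist control.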
Large screens that a line does not name were inactive. The list is not random: actives were taken first. Their share in the collection is about 0.39%. Calls follow the shape of the dose curve; as a rule, active = well fitted curve in the direction sought with a large enough effect; inconclusive = small, poorly fitted or top-dose-only effect, or another doubt; inactive = no such curve, though single readings can be large; an effect the other way counts as inactive or inconclusive.

COC(=O)c1cn(C(=O)OC)c2ccccc12	none
Oc1ccc(/C=N/N=C/c2ccc(O)c(O)c2)cc1O	EPAC1 antagonist inconclusive
CC1=C/C(=C(\c2cc(C)c(O)c(Br)c2)c2ccccc2S(=O)(=O)O)C=C(Br)C1=O	EPAC1 antagonist inconclusive, EPAC2 antag 39.8µM
CC(=O)NCCCNC(=S)NCCCN(Cc1ccc(Cl)cc1)c1ccc(Br)cn1	none
COC(=O)c1cccc(CN2C(=O)C(C)Oc3ccc(C)cc32)c1 (centres undefined)	EPAC1 antagonist inconclusive
Cc1ccccc1CN1C(=O)c2ccccc2C1c1nnnn1-c1ccc2c(c1)OCCO2 (centres undefined)	none
COC(=O)[C@]12CCCCC=C1N(CCC1=CCCCC1)C(=O)[C@H](CC(=O)N1CCCC1)C2	none
COc1ccc2oc(C(=O)Nc3ccc(N4CCOCC4)cc3)c(C)c2c1	EPAC1 ag 63.1µM, EPAC1 antagonist inconclusive
CC[C@@]1(c2ccccc2OC)ON(c2ccccc2C(F)(F)F)C1=O	EPAC2 antag 14.1µM
COc1cc(F)ccc1-c1csc(C(C)(NC(C)=O)c2ccccc2)n1 (centres undefined)	none
CN(c1ccccc1)c1ccc(/C=C(/CCC(=O)O)c2nc3ccccc3s2)cc1[N+](=O)[O-]	EPAC1 antagonist inconclusive
O=C(CSc1nc(O)cc(=O)n1-c1ccccc1)Nc1ccc2c3c(cccc13)CC2	EPAC1 antagonist 79.4µM
Cc1ccc(C2=NC(=O)/C(=C/c3cc(O)c(O)c(Br)c3)S2)cc1	EPAC1 antagonist 10µM
Cc1cccc(C)c1-n1cccc1/C=C1\SC(=S)N(c2cccc(C(=O)O)c2)C1=O	EPAC1 antagonist 50.1µM, EPAC2 antag inconclusive
Oc1ccc(N=Cc2ccc(O)c(O)c2)cc1	EPAC1 antagonist 39.8µM, EPAC2 antag inconclusive
CN(C)c1nc(Oc2ccc(=O)[nH]n2)nc(N2CCOCC2)n1	EPAC2 antag 25.1µM
O=C(Nc1ccc2nc(-c3ccco3)c(-c3ccco3)nc2c1)NC1CC1	EPAC1 antagonist 50.1µM
COc1cc(CNC(C)c2ccccc2)cc(Br)c1OCc1ccccc1 (centres undefined)	none
c1ccc(NN(Cc2ccccn2)c2ccccc2)cc1	EPAC2 antag 14.1µM
COCCn1c(-c2ccc(Br)cc2)csc1=Nc1cccnc1	EPAC2 antag 44.7µM
c1ccc(NN(Cc2cnccn2)c2ccccc2)cc1	EPAC2 antag inconclusive
COc1ccc(CN2CCC[C@]3(N[C@H](c4ccccc4)[C@@H]4C(=O)N(Cc5ccccc5)C(=O)[C@@H]43)C2=O)cc1	EPAC2 agonist inconclusive
CCOC(=O)C1CCCCN1Cc1cccc(OCc2ccccc2)c1 (centres undefined)	none
COc1ccc(S(=O)(=O)NC(CCSC)C(=O)NC2CCCCC2)cc1 (centres undefined)	EPAC1 antagonist 50.1µM
O=c1[nH]cc(N=Cc2cc(Cl)cc(Cl)c2O)c(=O)[nH]1	EPAC1 ag 100µM
O=C(O)CC/C(=C\c1ccc(N2CCCC2)c([N+](=O)[O-])c1)c1nc2ccccc2s1	EPAC1 ag 89.1µM, EPAC1 antagonist 44.7µM
CC(=O)c1cc(C#N)c(N(C)Cc2ccccc2)nc1C	EPAC2 antag 50.1µM
CC1=CC(C)(C)N(C(=O)CCl)c2ccccc21	EPAC2 antag inconclusive
COc1ccccc1-c1cnc(C(O)c2ccc(C)cc2)[nH]1 (centres undefined)	none
COc1cc(C)nc(N2CCCC(C(=O)Nc3cc(Cl)ccc3OC)C2)n1 (centres undefined)	EPAC2 antag 25.1µM
CCOc1cc(S(=O)(=O)N(CC)CC)ccc1Cl	EPAC2 antag 39.8µM
COc1ccc(OC)c(-c2csc(NC(=O)COC(=O)c3ccc(NC(=O)CC#N)cc3)n2)c1	EPAC1 antagonist 79.4µM
COc1cccc(CC(=O)Nc2nc(-c3cccnc3)cs2)c1	none
CC(=O)Oc1ccc2c(c1)Oc1cc(OC(C)=O)ccc1C21OC(=O)c2ccccc21	EPAC1 antagonist inconclusive, EPAC2 antag 39.8µM (no result: EPAC1 ag)
CCOC(=O)CC(=O)CSc1nc2ccc(C)cc2cc1C#N	EPAC1 ag inconclusive, EPAC2 agonist 100µM
COc1cc(CNc2ccc(O)cc2)cc(Br)c1OCc1ccccc1	EPAC1 antagonist 39.8µM, EPAC2 antag inconclusive
N#C/C(=C\c1ccc(Sc2nc3ccccc3[nH]2)o1)c1ccccc1	none
O=C(Nc1cccc(C(F)(F)F)c1)c1ccc2nc(-c3ccco3)c(-c3ccco3)nc2c1	EPAC1 antagonist 35.5µM, EPAC2 antag inconclusive
CN(N=Nc1ccc([N+](=O)[O-])cc1)c1ccccc1	EPAC1 antagonist 79.4µM, EPAC2 agonist 100µM
COc1nc(Oc2ccc(=O)[nH]n2)nc(N2CCOCC2)n1	none
N#C/C(=C/c1ccc(N2CCOCC2)o1)c1nc2ccccc2[nH]1	EPAC1 ag 89.1µM, EPAC2 agonist 100µM
Cc1cccc(C)c1-n1nnnc1C(c1ccnc2ccccc12)N1CCN(C(=O)OCc2ccccc2)CC1 (centres undefined)	none
COC(=O)c1cn(C(=O)c2ccccc2Cl)c2ccccc12	EPAC2 antag 28.2µM
CC(=O)Oc1ccc2c(c1)C(=O)c1ccccc1CO2	none
Cc1cc(C(=O)c2ccccc2)cc(C)c1O	none
N#C/C(=C\c1ccc(Sc2ccc(Cl)cc2)o1)c1nc2ccccc2[nH]1	EPAC2 agonist 100µM
Cc1cc(C)c(C(=O)c2cccs2)c(C)c1	EPAC2 antag 28.2µM
COc1cc(/C=C2\SC(c3ccc(C)cc3)=NC2=O)cc(OC)c1O	none
COc1ccc2oc(C(=O)Nc3ccccc3N3CCOCC3)c(C)c2c1	none
Cc1cccc(C)c1NC(=O)C(c1ccccc1OC(F)(F)F)N1CCC(c2ccccc2)CC1 (centres undefined)	none
COc1ccc(CC(=O)Nc2nc(-c3cccnc3)cs2)cc1	EPAC1 antagonist 12.6µM
CCOC(=O)C1CCCCN1Cc1cccc(Oc2ccccc2)c1 (centres undefined)	EPAC2 antag 39.8µM
O=c1oc(-c2ccccc2)c(-c2ccccc2)c2ccccc12	EPAC2 antag 44.7µM
CC1=CC(C)(C)N(C(=O)CCl)c2cc(C)ccc21	EPAC2 antag 50.1µM
Cc1nn(CCc2nn[nH]n2)c2nc(-c3ccc(Br)cc3)cc(C(F)(F)F)c12	EPAC2 antag 31.6µM
Cc1nc(NC(=O)c2ccccc2)sc1-c1cc(C(=O)N2CCOCC2)nn1Cc1ccccc1	none
Cn1cc([C@]2(O)C(=O)Nc3ccc(Br)cc32)c2ccccc21	EPAC2 antag 50.1µM
O=C(Nc1ccc(N2CCOCC2)cc1)Nc1ccc2nc(-c3ccco3)c(-c3ccco3)nc2c1	none
Cc1nn(CCc2nn[nH]n2)c2nc(C(F)(F)F)cc(C(F)(F)F)c12	none
Cc1cc(C(=O)c2cccs2)c(N)s1	none
COc1ccc(-c2cc(C(=O)NCc3ccc(F)cc3)[nH]n2)c(C)c1	none
